Screening results deposited in PubChem BioAssay by National Center for Advancing Translational Sciences (NCATS).
Sampled rows, rich in hits. Any-hit rate of the full collection: about 1.7%.
HEK293 tox: cytotoxic in the GLP-1 receptor inverse agonist counter-screen; HEK293 cAMP-luciferase reporter cells, luminescence, 24 h; AID 624418; Potency, µM (doses to about 38.3 µM), without a hit: at the highest dose activity change, negative = inhibition, hits mostly inhibitors; 410,000 tested, 0.13% active;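 also: loss of luciferase light is scored as toxicity; % is scaled to controls: 0 for no effect and ±100 for the full control effect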
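Seeding density was 200 cells/uL; after overnight-length (12 h) culture, 23 nL compounds went on for 24 h at 37 °C. Readout used a luciferase detection reagent, luminescence taken after 12 min at room temperature.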
GLP-1R agonist: GLP-1 receptor (human) agonism; 380,000 tested, 0.007% active; P43220; Potency, µM (series often up to 45.6 µM), for the others: at the highest dose activation, hits mostly activators; AID 624172; HEK293 GLP-1R CRE-luciferase, luminescence, 4-6 h; cells express a hypersensitive GLP-1R form; also: % of control where 0% means no effect
PTHR1 ag: activates the human parathyroid hormone receptor PTHR1. Q03431. HEK293 GP2 PTHR1 cells, GloSensor cAMP luminescence, 1 h. Potency, µM (series often up to 115 µM), without a hit: at the top dose activation, hits mostly activators. 410,000 tested, 0.075% active. AID 743266; also: nearly all actives have a fitted effect of over 55% in size
Target sequence (Q03431 whole entry, looked up): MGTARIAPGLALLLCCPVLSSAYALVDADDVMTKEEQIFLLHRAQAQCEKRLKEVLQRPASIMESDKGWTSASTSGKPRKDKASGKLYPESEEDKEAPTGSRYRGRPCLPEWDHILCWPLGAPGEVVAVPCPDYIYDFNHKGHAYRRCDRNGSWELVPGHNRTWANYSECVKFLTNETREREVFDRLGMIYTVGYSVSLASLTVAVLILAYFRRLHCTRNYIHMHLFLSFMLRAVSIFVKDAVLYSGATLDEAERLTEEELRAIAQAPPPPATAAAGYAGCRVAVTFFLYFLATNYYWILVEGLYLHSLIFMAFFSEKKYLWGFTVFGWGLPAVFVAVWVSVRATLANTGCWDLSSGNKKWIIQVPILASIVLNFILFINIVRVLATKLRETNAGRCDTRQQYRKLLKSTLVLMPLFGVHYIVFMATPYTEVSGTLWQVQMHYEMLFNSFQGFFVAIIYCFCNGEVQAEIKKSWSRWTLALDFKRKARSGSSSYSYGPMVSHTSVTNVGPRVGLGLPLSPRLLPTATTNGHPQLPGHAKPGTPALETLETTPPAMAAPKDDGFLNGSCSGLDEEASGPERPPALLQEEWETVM
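HEK-293-derived GP2 cells expressing PTHR1 and a GloSensor cAMP reporter, 3,000/well, plated overnight, given luciferin plus IBMX (each 0.5 mM as added) for 1 h at 37 °C, then compound for 1 h at 37 °C. Luminescence was read after 15 min at room temperature.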
GLP-1R inv ag: GLP-1 receptor (human) inverse agonism; P43220; HEK293 GLP-1R CRE-luciferase, luminescence, 24 h; GLP-1R form is constitutively active; Potency, µM (top dose mostly 38.3 µM), without a hit: top-dose activity change, negative = inhibition, hits mostly inhibitors; 410,000 tested, 1.6% active; AID 624417; also: % is scaled to controls: 0 for no effect and ±100 for the full control effect; nearly all actives have a fitted effect of over 55% in size
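Assay principle: reduced luminescence from a cAMP-responsive reporter in HEK293 cells co-expressing a constitutively active GLP-1R. Conditions: 24 hr compound incubation, 37 deg C, 5% CO2.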
Numbers without * were called inactive; i = inactive; ? = inconclusive; nt = not tested or not shown; [ ] = another dose, or the depositor's remark. Calls follow the shape of the dose curve; as a rule, active = well fitted curve in the direction sought with a large enough effect; inconclusive = small, poorly fitted or top-dose-only effect, or another doubt; inactive = no such curve, though single readings can be large; an effect the other way counts as inactive or inconclusive. Potency is read from the fitted curve at half-maximal effect.

SMILES	HEK293 tox	GLP-1R agonist	PTHR1 ag	GLP-1R inv ag
CC(=O)Nc1ccc(NC(=O)CCCn2nc(C)c3sc4ccccc4c3c2=O)cc1	3%	nt	-12%	2%
CCCC1=NN(C(=O)C(=O)Nc2ccc(Br)cc2)C(O)(C(F)(F)F)C1 (stereo unspecified)	?	12%	-34%	7.1µM*
Cc1ccc(OCCCNC2CCCC2)cc1	1%	-5%	-5%	0%
CC(C)(C)n1ncc2c(=O)n(CC(=O)NCc3ccccc3)cnc21	?	-14%	-15%[57.5 µM]	4.5µM*
Cc1ccc(NC(=O)Cc2ccc(Cl)cc2)nc1	7%	7%	-11%	-15%
CN1CCCN(C(=O)/C=C/c2ccc(Cl)cc2Cl)CC1	?	-7%	-21%	7.9µM*
CN(C)CCCn1c(=O)n(Cc2ccco2)c(=O)c2c3c(sc21)CCCCC3	-4%	16%	i	4.5µM*
Cc1cc(C)c(NC(=O)c2ccc(CNS(=O)(=O)c3cc(C(F)(F)F)ccc3Cl)cc2)c(C)c1	?	-34%	-8%	6.3µM*
CC(c1ccccc1)N1CCC(CNC(=S)Nc2cccc(Cl)c2)C1 (stereo unspecified)	?	4%	i	3.2µM*
Cc1ccc(S(=O)(=O)N(CC(=O)NCCSCc2ccco2)c2cc(C)ccc2C)cc1	2%	0%	-30%	11µM*
C1=C(CCNc2ncnc3c2[nH]c2ccccc23)CCCC1	-36%	-7%	-26%	4.5µM*
C[C@@]12CCC=C[C@H]1[C@H](c1ccc(/C=C/c3ccccc3)cc1F)N(Cc1ccccc1)C2=O	21%	3%	-19%	7.9µM*
Cc1cc(C(=O)OCC(=O)Nc2nc(-c3ccccc3)cs2)c(C)o1	-18%	-25%	-28%[57.5 µM]	0%
COc1ccc(N2CC(C(=O)Nc3ccccc3-c3nc(-c4ccc(C)cc4)no3)CC2=O)cc1 (stereo unspecified)	-19%	nt	?	-1%
CCCn1c2ccccc2c2cnn(CC(=O)NCc3ccccc3Cl)c(=O)c21	-14%	nt	-38%	-18%
COc1cc(/C=C2\SC(=S)N(Nc3ccccc3)C2=O)ccc1O	10µM*	-1%	-30%	?
CCCCCC(=O)N1C[C@H](O)[C@@H](n2cc(-c3ccc(F)cc3)nn2)C[C@@H]1c1ccc(OC)cc1	-24%	5%	-21%	11µM*
C=C1CCC[C@]2(C)C[C@H]3OC(=O)C(CN4CCCCC4CO)[C@H]3CC12 (stereo partly specified)	-10%	0%	-52%	63%
COc1ccc(/C=C/C(=O)C2(O)CCCCC2)cc1	?	6%	i	10µM*
Cc1cc(C)cc(NC(=O)CCNS(=O)(=O)c2cc(Br)cnc2N)c1	-12%	2%	i	7.9µM*
Cc1ccccc1NC(=O)c1cccc(Cn2cc(Br)c([N+](=O)[O-])n2)c1	-3%	-1%	-30%	?
CC(C)(C)c1ccc(CN(Cc2ccccc2)C(c2ccccn2)c2nnnn2C(C)(C)C)cc1 (stereo unspecified)	15%	-11%	-15%	3.2µM*
COc1ccc(CNCCC(c2ccc(OC(C)C)cc2)c2ccccc2OC)cc1 (stereo unspecified)	?	0%	-7%	5.6µM*
CC1CCCC(C)N1CC(O)COC1CCC(C(C)(C)C)CC1 (stereo unspecified)	?	-4%	28%	?
CCN1CCCC(Sc2nc3c([nH]2)c(=S)n(C)c(=O)n3C)C1 (stereo unspecified)	?	0%	?	4.5µM*
SMILES	HEK293 tox	GLP-1R agonist	PTHR1 ag	GLP-1R inv ag
Cc1cccc(C(C)C)c1NC(=O)CN(C)Cc1cccc(F)c1	4%	-5%	-23%	?
COc1ccc(C(=O)N/N=C/c2ccc(OC)c(COc3ccc(F)cc3)c2)cc1	4%	-28%	i	10µM*
COc1ccc(CN2CCN(CCc3ccccc3)C(CCO)C2)c(O)c1 (stereo unspecified)	0%	11%	-9%	11µM*
OC(c1cc(-c2cccc(Cl)c2)nc2ccccc12)C1CCCCN1 (stereo unspecified)	10µM*	-4%	-6%	1.4µM*
CC(=O)Nc1cc(-c2ccccc2)nn1Cc1cccc(Cl)c1	2%	nt	i	?
O=C(Nc1ccc(F)cc1F)NC1CCN(Cc2c(F)cccc2Cl)CC1	-2%	10%	-12%	8.9µM*
CCN(Cc1ccccc1)C(=O)Cn1c(=O)cc(C)c2c(C)nn(-c3cccc(F)c3)c21	1%	nt	i	4%
CCSc1cc(N2CCCC2)nc(-c2ccc(C)cc2)n1	1%	0%	i	18%
COCCCn1c(=O)c2sccc2n2c(CCCC(=O)Nc3cccc(OC)c3)nnc12	-18%	nt	16%	5%
Cc1ccc(CN2C(=O)c3ccccc3CC2(C)C(=O)NC2CCCCC2)cc1 (stereo unspecified)	4%	nt	i	10%
CCOCC(=O)N(CC)Cc1ccccc1	0%	-5%	-5%	1%
CC(C)NCC(O)COC1CCC(C(C)(C)C)CC1 (stereo unspecified)	?	-4%	61%	7.1µM*
COc1ccc(S(=O)(=O)N2CCCc3ccccc32)cc1OC	8%	13%	-40%	?
CC12CCC(C)(c3nc4ccccc4nc31)C2(C)C	-7%	3%	-22%	?
COC(=O)c1cc(C(=O)N2CCN(c3cccc(C)c3C)CC2)cc([N+](=O)[O-])c1	?	11%	-86%	4µM*
Cc1ccccc1NC(=O)OCc1cccnc1Sc1ccc(Cl)cc1	-3%	4%	-29%	-25%
CCOC(=O)[C@H]1[C@H]2COc3ccc(Cl)cc3[C@@H]2N2C(=O)c3cc(Br)ccc3NC(=O)[C@@]12C	1%	-2%	-10%	3.5µM*
O=C(Nc1ccc(N2CCOCC2)c(S(=O)(=O)Nc2ccccc2Cl)c1)c1ccc(F)cc1	-6%	1%	-34%	10µM*
CCN(CC)CCNC(=O)c1ccc(NC(=O)c2cccc(S(=O)(=O)N3c4ccccc4CC3C)c2)cc1 (stereo unspecified)	?	24%	i	5.6µM*
CC1CCc2c(sc(NC(=O)CSc3ncn[nH]3)c2C#N)C1 (stereo unspecified)	-6%	4%	-27%	-8%
Clc1cccc(Cl)c1CSc1cc2c(nn1)-c1ccccc1CC2	-4%	-10%	i	-5%
CCCC(=O)OC1=CN(Cc2ccccc2)S(=O)(=O)c2ccccc21	5%	nt	-22%	-33%
COc1ccc(NC(=O)CCc2nc3cccnc3n2-c2ccccc2)cc1Cl	2%	nt	-25%	25%
COC(=O)C1C(=O)C2=C(CC1C)NC(C)=C(C(=O)OCCOc1ccccc1)C2c1ccc(C)o1 (stereo unspecified)	-24%	10%	i	11µM*
CC1CCCN(C(=O)Cc2cn(Cc3cccc(Cl)c3)c3ccccc23)C1 (stereo unspecified)	-6%	-3%	-17%	?
CCn1c(=NC(=O)c2ccc(S(=O)(=O)N3CCCCC3)cc2)sc2cccc(OC)c21	3%	1%	-55%	3%
O=C(CS(=O)(=O)c1cccc2nsnc12)N1CCN(c2cccc(C(F)(F)F)c2)CC1	-13%	-8%	-53%	?
